This is an account of results in PubChem BioAssay (NCATS).

Records with an inconclusive call do not appear. Unmarked numbers belong to inactive results. Activity calls are given as the source filed them. The call rests on the fitted dose curve; in most records, active means well fitted cell-killing curve with a large enough effect; inconclusive means small, poorly fitted or top-dose-only effect; inactive means no such curve, though single readings can be large or run the other way.
Potency means the concentration at half of the fitted maximal effect.

This assay can be described thus: qHTS of pediatric cancer cell lines to identify multiple opportunities for drug repurposing: Primary screen for LAN-5 cells (AID 1347100).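 On activity change, negative = cytotoxic: plate controls were DMSO neutral control for no effect and bortezomib positive control for full effect.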 To be noted: LAN-5 neuroblastoma viability, CellTiter-Glo luminescence, 48 h; series mostly up to 46 µM; activity change, negative = cytotoxic: at the top concentration. The procedure, abridged:
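Cells (500-1,000/well) rested 5 h, then received compounds for 48 h; metabolically active cells were measured by CellTiter-Glo luminescence. Final concentrations spanned up to 46 µM (MIPE, 11-point) or 0.59 nM-46 µM (NPC, 8-point) in primary screens, 11-point in follow-ups.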
(In general: qHTS replaces the single test concentration by a dilution series.)
As to `COc1c(N2C[C@@H]3CCCN[C@@H]3C2)c(F)cc2c(=O)c(C(=O)O)cn(C3CC3)c12`, the “activity change, negative = cytotoxic” value was 12.5%.
Take `CCO[C@H](Cc1ccc(OCCc2ccc(OS(C)(=O)=O)cc2)cc1)C(=O)O`: the “activity change, negative = cytotoxic” value is -0.0759%.
The same measure, in the same setting: the value for `Cc1cc(O)c2c(O)c3c(O)cccc3cc2c1` was -5.37%.
On the same count and under the same terms, the value for `CCC(C(=O)OCCN1CCOC(c2ccccc2)C1C)c1ccccc1` (centres undefined) was -11.1%; that for `O=C1[C@@H]2[C@H]3CC[C@H](C3)[C@@H]2C(=O)N1CCCCN1CCN(c2ncccn2)CC1` was -0.955%; that for `O=C1CC2(CCCC2)CC(=O)N1CCNCC1COc2ccccc2O1` (centres undefined) was 0.271%.
With `CO/N=C(\C(=O)O)c1csc(NC(=O)CCl)n1`, the “activity change, negative = cytotoxic” value was 23.1%.
Same read-out and setting: the value for `Cc1ccc(C(=O)Oc2ccc(C(O)CNC(C)(C)C)cc2OC(=O)c2ccc(C)cc2)cc1` (centres undefined) was 4.98%.
For `O=C(O)c1ccccc1Nc1cc(Cl)ccc1C(=O)O`, the “activity change, negative = cytotoxic” value was 4.66% [at 16.1 µM].
Consider `CC(=O)OCC(=O)Nc1cc(C#N)cc(NC(=O)COC(C)=O)c1Cl`, for which the “activity change, negative = cytotoxic” value is 2.39%.
As for `O=C(O)c1ccc(OCCN2CCCCC2)cc1`, the “activity change, negative = cytotoxic” value is 20.8%.
On to `CN(C)C(=O)CNC(=O)Cc1ccccc1`, for which the “activity change, negative = cytotoxic” value was -0.933%.
As for `C[C@]12CCC(=O)C=C1CC[C@@H]1[C@@H]2[C@@H](O)C[C@@]2(C)[C@H]1CC[C@]2(O)C(=O)COC(=O)CCC(=O)O`, the “activity change, negative = cytotoxic” value is -0.147%.
`C=C(C)C(=O)OCC(O)CO` (centres undefined): the “activity change, negative = cytotoxic” value was -10.8%.
For the molecule `O=C(O)C(=O)Nc1cccc(-c2nn[nH]n2)c1`, the “activity change, negative = cytotoxic” value is 15.2%.
For the molecule `Cc1ccccc1N1CCN(CCc2nnc3n2CCCC3)CC1`, the “activity change, negative = cytotoxic” value is 11.8%.
Turning to `OCCc1ccccc1`, the “activity change, negative = cytotoxic” value was -2.11%.
Turning to `CN1C(=O)c2ccccc2C1=O`, the “activity change, negative = cytotoxic” value was -12.5% [at 92.7 µM].
Consider `CCCCOCCOC(=O)c1cccnc1`, for which the “activity change, negative = cytotoxic” value is 22.5%.
As for `Nc1ccc(C(=O)N2CC3CC(CN(Cc4ccccc4)C3)C2)cc1`, the “activity change, negative = cytotoxic” value was 41.2%.
Still for that read-out and setting: the result for `Cc1[nH]cnc1-c1ccc(Cl)cc1` reads 3.06%; that for `COc1cc(C(=O)OC(COCCC(C)C)CN2CCOCC2)cc(OC)c1OC` (centres undefined), 8.84%.
For the molecule `C[C@H]1C[C@@H]2[C@H]([C@@H](O)C[C@@]3(C)[C@H]2CC[C@]3(O)C(=O)CO)[C@@]2(C)C=CC(=O)C=C12`, the “activity change, negative = cytotoxic” value was 3.65%.
Same read-out and setting: the result for `CC(Oc1c(Cl)cccc1Cl)C1=NCCN1` (centres undefined) reads 21.9%; that for `COC(=O)c1cc(Cl)ccc1OC`, -3.21%; that for `Cc1ccc2ccc(Cl)cc2n1`, 7.17%.
In the case of `CCCCCCCCCCCCCCCCCCN(C)C`, the “activity change, negative = cytotoxic” value is 8.34%.
For the molecule `Oc1cccc2[nH]ccc12`, the “activity change, negative = cytotoxic” value is -0.387%.
As to `CN(C)CCN1CCN(c2cccc(Cl)c2)C1=O`, the “activity change, negative = cytotoxic” value is 7.26%.
As to `Cc1ccc(C(C)OC(=O)C2(C)CCC(C(=O)O)C2(C)C)cc1` (centres undefined), the “activity change, negative = cytotoxic” value was 8.01%.
On to `CCCCCCCCCCCCCCCC[n+]1ccccc1`, for which the Potency is 13.3 µM (active).
Regarding `COc1cc(OC)nc(O[C@H](C(=O)O)C(OC)(c2ccccc2)c2ccccc2)n1`, the “activity change, negative = cytotoxic” value was 27.9%.
For the molecule `NC(=O)COCCN1CCN(C(c2ccccc2)c2ccc(Cl)cc2)CC1` (centres undefined), the “activity change, negative = cytotoxic” value was -0.0863%.
Same read-out and setting: the value for `C1=CC2C3C=CC(C3)C2C1` (centres undefined) was 35.1% [at 92.7 µM].
